From PubChem BioAssay
ELG1 DNA repair: qHTS screen for small molecules that inhibit ELG1-dependent DNA repair in human embryonic kidney (HEK293T) cells expressing luciferase-tagged ELG1. HEK293T ELG1-luciferase reporter, luminescence, 16 h; DNA damage induced by 5-fluorouridine. Potency, µM (top dose mostly 46.1 µM), for the others: top-dose activity change, negative = inhibition, usual class: inhibitors. actives 2.3% (n = 330,000); further: nearly all actives have a fitted effect of over 55% in size
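DMSO vehicle served as the neutral condition. Each well held 2,000 cells given 5-fluorouridine plus compound; after 16 hr at 37 °C/5% CO2, ONE-Glo was added and luciferase measured 30 min later.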
ALOX12 inh: Primary qHTS assay for inhibitors of human arachidonate 12S-lipoxygenase (ALOX12): Round 2; Polyunsaturated fatty acid lipoxygenase ALOX12 (Homo sapiens), P18054; purified 12hLO, xylenol orange hydroperoxide absorbance; actives 1.1% (n = 580,000); Potency, µM (top dose mostly 108 µM), without a hit: top-dose activity change, negative = inhibition, hits mostly inhibitors; AID 1671190, 2021
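Purified human 12hLO at 150 nM in 25 mM Hepes, 0.01% Triton X-100, pH 7.0, preincubated 15 min at room temperature with compound. Reaction started with 40 uM arachidonic acid, 30 min at room temperature. Hydroperoxide measured by Fe-xylenol orange, 573/405 nm absorbance ratio.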
Gal4-VP16 FLuc: VP16 counterscreen qHTS for inhibitors of ROR gamma transcriptional activity. Drosophila S2 Gal4-VP16 UAS-luciferase, luminescence, 20 h. Potency, µM (titrated, usually from 53.6 µM), for inactives: at the top dose activity, negative = inhibition, actives largely listed as inhibitors. actives 3.5% (n = 310,000). AID 2546, 2010;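 further: Gal4-VP16 expression switched on by copper sulfate through the metallothionein promoter; nearly all actives have a fitted effect of over 50% in size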
DT40 TDP1 CPT: qHTS for Inhibitors of human tyrosyl-DNA phosphodiesterase 1 (TDP1): qHTS in cells in presence of CPT; AID 686979, 2013; chicken DT40 Tdp1-/-;hTDP1 cells + 20 nM CPT, ATP luminescence, 48 h; Potency, µM (doses to about 46.2 µM), for the others: at the highest dose activity change, negative = growth inhibition, most hits filed as inhibitors; actives 12% (n = 420,000); further: nearly all actives have a fitted effect of over 55% in size
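Chicken DT40 Tdp1-/- cells complemented with human TDP1, 400 cells/well, exposed to compounds plus 20 nM camptothecin for at least 48 h at 37 C; viability read as ATP content by CellTiter-Glo luminescence.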
RORg inh: qHTS for inhibitors of ROR gamma transcriptional activity. Drosophila S2 Gal4-RORgamma UAS-luciferase reporter, 20 h. Potency, µM (doses to about 53.6 µM), without a hit: at the highest dose activity change, negative = inhibition, actives largely listed as inhibitors. actives 5.4% (n = 310,000). AID 2551, 2010; further: nearly all actives have a fitted effect of over 60% in size
Target sequence (P51450 whole entry, looked up, the tested form may be a part): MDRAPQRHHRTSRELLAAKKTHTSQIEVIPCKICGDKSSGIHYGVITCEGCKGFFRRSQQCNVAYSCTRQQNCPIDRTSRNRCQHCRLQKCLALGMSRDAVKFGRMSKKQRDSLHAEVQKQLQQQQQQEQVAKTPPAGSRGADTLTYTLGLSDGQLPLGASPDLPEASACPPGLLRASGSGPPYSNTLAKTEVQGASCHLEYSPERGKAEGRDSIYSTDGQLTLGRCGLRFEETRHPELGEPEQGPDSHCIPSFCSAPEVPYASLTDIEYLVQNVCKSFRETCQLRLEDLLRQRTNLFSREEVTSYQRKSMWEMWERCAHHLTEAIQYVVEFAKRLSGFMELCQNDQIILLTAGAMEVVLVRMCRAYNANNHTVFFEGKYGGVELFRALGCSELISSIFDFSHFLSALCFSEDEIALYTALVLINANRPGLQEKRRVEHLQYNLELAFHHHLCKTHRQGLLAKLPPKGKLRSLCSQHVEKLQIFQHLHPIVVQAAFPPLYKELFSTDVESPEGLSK
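Drosophila Schneider cells stably carrying a metallothionein-driven Gal4 DBD–ROR gamma fusion and a UAS-Photinus luciferase reporter were exposed to compound for 1 hr, then induced with copper sulfate (700 uM final) for 20 hr at ambient temperature before luminescence reading.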
TDP1 cell noCPT: qHTS for Inhibitors of human tyrosyl-DNA phosphodiesterase 1 (TDP1): qHTS in cells in absence of CPT; DT40 Tdp1-/- hTDP1 cells, no CPT, ATP luminescence, 48 h; Potency, µM (doses to about 46.2 µM), for inactives: at the top dose activity change, negative = growth inhibition, hits mostly inhibitors; actives 15% (n = 420,000); further: nearly all actives have a fitted effect of over 55% in size
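Growth of hTDP1-complemented DT40 Tdp1-knockout cells is measured by ATP luminescence after at least 48 hr compound exposure at 37 °C, with DMSO substituting for the 20 nM CPT used in the parallel screen.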
An asterisk follows results filed as active; ? = inconclusive; . = no result given; ! = not active in a repeat; [ ] = remark or other dose. Sampled rows, rich in hits. Any-hit rate of the full collection: about 15%. The call rests on the fitted dose curve; in most records, active means well fitted curve in the direction sought with a large enough effect; inconclusive means small, poorly fitted or top-dose-only effect, or another doubt; inactive means no such curve, though single readings can be large; an effect the other way counts as inactive or inconclusive. On the % scale 0 is the no-effect control and ±100 the full control effect; potency means the concentration at half of the fitted maximal effect.

SMILES	ELG1 DNA repair	ALOX12 inh	Gal4-VP16 FLuc	DT40 TDP1 CPT	RORg inh	TDP1 cell noCPT
O=C(Cn1nc2n(c1=O)CCCCC2)NCc1ccc(F)cc1	.	38%	.	.	.	.
COc1ccc(C2CC(O)(c3ccccc3)Oc3cc(OC)cc(OC)c32)cc1 (centres undefined)	-19%	-19%	1%	23µM*	?	?
CCOC(=O)c1cc(-c2c(Cl)cccc2Cl)no1	13µM*	85%	-1%	4%	7%	-26%
COC(=O)C1=C(C)N(Cc2ccccc2F)C(=O)CC1c1ccccc1Cl (centres undefined)	.	18%	.	.	.	.
C[C@@H]1CN([C@H](C)CO)C(=O)c2cc(NC(=O)Nc3ccc(F)cc3)ccc2O[C@@H](C)CCCCO[C@H]1CN(C)S(=O)(=O)c1cccs1	.	?	.	?	.	26µM*
O=C(CN1C2CCCC1CC(NC(=O)c1ccccc1)C2)Nc1ccccc1C(F)(F)F (centres undefined)	?	-17%	2%	?	?	16µM*
O=C(NCCN1CCOCC1)c1ccc(-c2ccccc2)cc1	?	17%	5%	-14%	37%	-1%
CCOc1cc2nc(-c3ccc(OC)c(OC)c3)nc(NCCCN3CCOCC3)c2cc1OC	?	0%	-18%	?	?	21µM*
CCNC(=O)C1(C)CCN(Cc2ccc(-c3ccccc3)cc2)C1 (centres undefined)	.	-6%	.	?	.	21µM*
O=C(Nc1ccc(-c2csc(Nc3ccc(Cl)cc3)n2)cc1)c1ccccc1	18%	?	.	?	.	?
O=C(Cn1c(SCc2cccc(F)c2)nc2cccnc21)Nc1ccc(F)c(Cl)c1	.	-19%	.	26µM*	.	15µM*
CCOC(=O)c1c(C)c(-c2ccccc2)n(CC(=O)Nc2ccc(OC)cc2OC)c1C	.	-1%	.	.	.	.
COc1cccc(N2C(=O)NC(=NC3CCCC3)C23CCN([S+](=O)([O-])c2cccc(C(F)(F)F)c2)C3)c1 (centres undefined)	.	1%[6.33 µM]	.	.	.	.
Cc1cc(C)n(-c2ccc(NC(=O)C3CCCCN3C(=O)c3cc(C)oc3C)cc2)n1 (centres undefined)	-5%	-13%	1%	15µM*	-2%	?
Cc1cccn2cc(CSc3nnc4c(Cl)cc(C(F)(F)F)cn34)nc12	.	-38%	.	.	.	.
Cc1ccc(NC(=O)CCc2c(C)nc3cc(-c4ccccc4)nn3c2C)cc1F	.	-29%	.	?	.	?
CC(C(=O)Nc1cccc2ncccc12)N1CCCCC1 (centres undefined)	.	18%	.	.	.	.
O=C(NCCc1noc(-c2ccncc2)n1)c1ccccc1	.	8.9µM*	.	.	.	.
Cc1ccc(NC(=O)Nc2c(C)n(C)n(-c3ccccc3)c2=O)cc1C	-12%	3%	5%	16µM*	17%	23µM*
Cc1ccc(Cn2c(=N)n(CC(O)c3ccco3)c3ccccc32)cc1 (centres undefined)	?	0%	0%	-84%	-15%	16µM*
CN(C)S(=O)(=O)Nc1cc(Cl)cc(Cl)c1	14%	-9%	2%[10 µM]	18µM*	-7%	?
CNc1nc(-c2ccccc2Cl)nc2ccccc12	.	-27%	-16%	-17%	39%	-23%
CCc1nnc(NC(=O)CSc2nnc(-c3ccco3)o2)s1	4%	13%	?	-2%	11µM*	-5%
Cc1c(C(=O)OC(C)C(=O)N2CCNC2=O)oc2ccc(Cl)cc12 (centres undefined)	.	-11%	.	.	.	.
C=CCNC(=O)NC(=O)CN1CCN(c2oc(-c3ccco3)nc2C#N)CC1	.	-2%	.	.	.	.
SMILES	ELG1 DNA repair	ALOX12 inh	Gal4-VP16 FLuc	DT40 TDP1 CPT	RORg inh	TDP1 cell noCPT
O=C(Cc1ccccc1)N1CCCC1c1ccccc1 (centres undefined)	-6%	-11%	12%	16µM*	26%	?
CC(C)N(C(=O)CSc1nc2ccc(Cl)cc2[nH]1)c1ccccc1	.	?	.	?	.	23µM*
COc1cc(C(=O)O/N=C(\N)Cc2ccc([N+](=O)[O-])cc2)cc(OC)c1OC	?	7%	?	3.7µM*	-18%	15µM*
Nc1c(C(=O)NCc2ccc(F)cc2)c2nc3ccccc3nc2n1CCCN1CCOCC1	?	?	?	?	-85%	18µM*
O=C(c1ccc(Br)o1)N1CC2CC(C1)[C@H]1CCCC(=O)N1C2 (some centres undefined)	.	29%	.	.	.	.
COc1cc2c(cc1OC)CN(Cc1cc(=O)oc3c(C)c(C)ccc13)CC2	-37%	?	-1%	?	?	21µM*
COC(=O)N1N=C(c2ccccc2)CC1(O)C(F)(F)F (centres undefined)	?	-19%	1%	-5%	-2%	4%
CC(C)CC1Nc2ncnc(N3CCN(c4ccccn4)CC3)c2N(Cc2ccc(Br)cc2)C1=O (centres undefined)	-17%	-9%	.	?	.	?
CCN(CC)S(=O)(=O)c1ccc(N2CCCCC2)c(NC(=O)/C(C#N)=C/c2ccc(OC)cc2)c1	?	-13%	2%	?	-16%	16µM*
c1ccc(COc2ccc(OCCCCN3CCCCC3)cc2)cc1	?	?	-7%	29µM*	-8%	21µM*
Cc1cccc(N2CCN(c3ncnc4c3nc3n4CCCCC3)CC2C)c1 (centres undefined)	.	1%	.	7.3µM*	.	9.2µM*
COc1ccc(-n2cc(CN(C)C3CCOCC3)c(-c3cccc(F)c3)n2)cc1	-3%	?	1%	?	-6%	18µM*
O=C1c2ccccc2NC(c2ccc(Br)s2)N1O (centres undefined)	.	-33%	.	10µM*	.	12µM*
Nn1cnnc1SCC(=O)Nc1ccc(C2CCCCC2)cc1	?	24%	-10%	-3%	20%	-12%
COc1ccc(-c2cc(C(=O)N3CCC3)c3ccccc3n2)cc1OC	?	-3%	.	-7%	.	-5%
